# In publication PMC5540273 (PLoS ONE, 2017):
# How the values were obtained:
# Conditions in all cases: concentration: 1 μM, replicates: in singlicate; n = 1
# MAP3K3 = test system: MAP3K3
# MAP3K4 = test system: MAP3K4
# MAP4K2 = test system: MAP4K2
# MAP4K3 = test system: MAP4K3
# MAP4K4 = test system: MAP4K4
# MAP4K5 = test system: MAP4K5
# MAPKAPK2 = test system: MAPKAPK2
# MAPKAPK5 = test system: MAPKAPK5
# MARK1 = test system: MARK1
# MARK2 = test system: MARK2
# MARK3 = test system: MARK3
# MARK4 = test system: MARK4
# MAST1 = test system: MAST1
# MEK1 = test system: T1, MEK1
# T1 construct: gene MAP2K1
# MEK2 = test system: T2, MEK2
# T2 construct: gene MAP2K2
# MEK3 = test system: T3, MEK3
# T3 construct: gene MAP2K3
# MEK4 = test system: T4, MEK4
# T4 construct: gene MAP2K4
# MEK5 = test system: T5, MEK5
# T5 construct: gene MAP2K5
# MEK6 = test system: T6, MEK6
# T6 construct: gene MAP2K6
# MELK = test system: MELK
# 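Note: KINOMEscan kinase panel screen.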
SMILES,%Inh (MAP3K3) [%],%Inh (MAP3K4) [%],%Inh (MAP4K2) [%],%Inh (MAP4K3) [%],%Inh (MAP4K4) [%],%Inh (MAP4K5) [%],%Inh (MAPKAPK2) [%],%Inh (MAPKAPK5) [%],%Inh (MARK1) [%],%Inh (MARK2) [%],%Inh (MARK3) [%],%Inh (MARK4) [%],%Inh (MAST1) [%],%Inh (MEK1) [%],%Inh (MEK2) [%],%Inh (MEK3) [%],%Inh (MEK4) [%],%Inh (MEK5) [%],%Inh (MEK6) [%],%Inh (MELK) [%]
Fc1cccc(COc2ccc(Nc3ncnc4nn5ccccc5c34)cc2Cl)c1 [GW689066],0,0,0,0,0,0,4,0,0,0,0,0,23,0,0,0,8,45,0,5
CSc1ccc(NC2=C(c3ccccc3Cl)C(=O)NC2=O)cc1 [SB-342411],0,30,0,10,2,6,3,1,3,0,0,13,0,14,3,0,0,5,76,4
CSc1nn2c(=O)cc(N3CCOCC3)nc2n1Cc1cccc(Cl)c1Cl [GSK2347225],0,31,0,42,22,12,22,0,0,0,2,3,0,0,5,0,33,48,0,18
Cc1cccc(-c2nc(Nc3ccc4[nH]nnc4c3)c3ccccc3n2)n1 [GW867587],0,0,0,0,0,0,0,0,0,0,18,3,17,7,16,5,0,19,0,0
